The list is not random: actives were taken first. Their share in the collection is about 1.9%.
MsrA inh: bovine MsrA inhibition; purified bovine MsrA, absorbance read-out; inhibition, % at 15.5 µM; actives 0.75% (n = 360,000); in the data active means inhibition above about 4.5%;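 further: 0% = vehicle wells with enzyme and 100% = reference inhibitor wells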
HTR5A ag ctr: counter-screen for OPRM1-OPRD1 agonists: human HTR5A agonism; P47898; HTR5A agonist assay, luminescence, cell-based; activation, % at 9.3 µM; actives 0.61% (n = 340,000); AID 504692; in the data active means activation mostly above about 9.5%, no sharp cut-off; inactive means mostly below about 7.6%;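 further: 0% = cells with vehicle only and 100% = reference agonist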
Target sequence (P47898 whole entry, looked up): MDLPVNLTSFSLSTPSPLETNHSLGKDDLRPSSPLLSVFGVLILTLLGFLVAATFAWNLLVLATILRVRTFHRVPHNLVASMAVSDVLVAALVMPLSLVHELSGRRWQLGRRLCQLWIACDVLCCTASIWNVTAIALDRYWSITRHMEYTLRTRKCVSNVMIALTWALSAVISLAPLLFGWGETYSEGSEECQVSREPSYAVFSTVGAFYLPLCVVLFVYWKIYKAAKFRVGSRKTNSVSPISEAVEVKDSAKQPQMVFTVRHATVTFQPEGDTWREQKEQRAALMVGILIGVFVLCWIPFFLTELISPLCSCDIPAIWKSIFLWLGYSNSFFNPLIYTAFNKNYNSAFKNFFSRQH
MsrA act: activates bovine MsrA enzyme; activation, % at 10.6 µM; AID 602163; purified bovine MsrA, absorbance read-out; actives 0.3% (n = 360,000); in the data active means activation above about 7.5%;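 further: 0% = vehicle and 100% = reference activator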
HTR5A inv ctr: inverse agonist of human HTR5A in OPRM1-OPRD1 counter-screen; P47898; HTR5A cell line, luminescence, inverse agonism; inhibition, % at 9.3 µM; actives 0.083% (n = 340,000); in the data active means inhibition mostly above about 23%, no sharp cut-off; inactive means mostly below about 18%;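 further: 0% = cells with DMSO and 100% = no-cell wells with DMSO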
OPRM1-OPRD1 ag: OPRM1-OPRD1 heterodimerization agonism | P35372+P41143 | cells, luminescence | activation, % at 9.3 µM | actives 0.3% (n = 340,000); in the data active means activation above about 18%;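 further: 0% = vehicle-treated cells and 100% = reference agonist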
OPRM1-OPRD1 inv: inverse agonist of human OPRM1-OPRD1 heterodimerization; cell-based MOR-DOR heterodimer luminescence, inverse agonism; inhibition, % at 9.3 µM; actives 0.21% (n = 340,000); P35372+P41143; in the data active means inhibition above about 22%, passing the limit was not always enough;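 further: 0% = cells with DMSO and 100% = wells without cells with DMSO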
MsrA act confirm: confirmation of bovine methionine sulfoxide reductase A activators | activation, % at 10.6 µM | AID 602270 | shares compounds with MsrA act | actives 12% (n = 1,000) | purified bovine MsrA, absorbance read-out; in the data active means activation above about 4%;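 further: enzyme coupled to thioredoxin and thioredoxin reductase with NADPH; 0% = vehicle wells and 100% = reference activator wells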
* hit, by the source's call; · = no result given.

SMILES	MsrA inh	HTR5A ag ctr	MsrA act	HTR5A inv ctr	OPRM1-OPRD1 ag	OPRM1-OPRD1 inv	MsrA act confirm
Cc1cccc(-c2cccc3[nH]c4c(c23)CCN2C(=O)[C@H]3[C@H](C)ON(C)[C@H]3C[C@@H]42)c1	0	·	·	·	·	·	·
COc1ccc(-c2cc(-c3ccccc3)nc(N3CCCC3)n2)cc1OC	0	2	8.0*	-9	3	-15	-1
CCOc1cccc2sc(N(CCCN(C)C)C(=O)c3ccc(S(=O)(=O)N(CC)Cc4ccccc4)cc3)nc12	-2	6	2	0	3	-14	·
COc1ccc(-c2cn3cc([N+](=O)[O-])ccc3n2)cc1OC	3	0	10*	15	2	-9	-2
Cc1nc2ccccc2c(=O)n1/N=C/c1cccs1	0	-4	-4	10	-2	11	·
CCN(CC)C(=O)c1ncn2c1C(=O)N[C@H](C)C2	0	·	·	·	·	·	·
O=Nc1c(O)c2ccccc2c2ccccc12	0	12*	20*	-10	18	-99	13*
O=C1N/C(=N\N=C\c2cccs2)SC1Cc1ccc(Cl)c(Cl)c1 (stereo not given)	1	-2	-5	13	6	-31	·
CCC(=O)N1CCc2cc(Br)cc(S(=O)(=O)CCC(=O)NCc3ccco3)c21	·	2	14*	11	-1	6	0
CN(C)Cc1c(C(C)(C)O)[nH]c2cc(C(F)(F)F)ccc12	-1	·	·	·	·	·	·
CCCCCCOC(=O)CCc1c(C)nc(N)[nH]c1=O	-1	4	0	-12	-1	6	·
O=C(c1nc2nc(-c3ccccc3)cc(C(F)(F)F)n2n1)N1CCCCC1	1	8	-4	9	1	-4	·
Nc1c(C(=O)Nc2ccc(S(=O)(=O)N3CCCC3)cc2)sc2nc3cc4c(cc3cc12)CCC4	3	0	-3	15	2	-13	·
CC(=O)O[C@@H]1C=C[C@@H](C#Cc2ccc(C(C)(C)C)cc2)O[C@@H]1COC(=O)NC(C)C	0	·	·	·	·	·	·
Oc1c(Br)cc(Br)cc1CNc1ccc(F)cc1	0	1	8.9*	-4	0	2	-1
COC(=O)c1ccc(S(=O)(=O)N2CCCN(Cc3ccccc3)CC2)n1C	2	-7	-1	18	-1	4	·
NS(=O)(=O)c1ccc(NC(=O)COC(=O)c2ccc([N+](=O)[O-])s2)cc1	2	2	28*	-6	7	-36	12*
O=C(OCC(=O)c1ccc[nH]1)c1ccc([N+](=O)[O-])cc1	0	-2	-3	4	-2	8	·
Cc1cc(-c2ccccc2)cc(=O)[nH]1	1	5	13*	-19	-2	11	-2
COc1cc(C23CCCN(CCC(C(C)(C)C)C2)C32OCCO2)cc(OC)c1OC (stereo not given)	1	·	2	·	·	·	·
O=C(N[C@@H](Cc1cccnc1)C(=O)N1CCC[C@H]1C(=O)NCCc1ccccc1Cl)c1ccc(Cl)cc1Cl	2	·	·	·	·	·	·
CN(C)c1ccc(C=Nc2ccccc2)cc1	3	4	-3	-8	-5	23	·
CN(C)CCNC(=O)c1cccc(-c2cnc3c(NC=O)cc(-c4ccc(S(C)(=O)=O)cc4)cn23)c1	1	·	8.0*	·	·	·	0
Cc1oc2c(c1C(=O)O)C(=O)c1ccccc1C2=O	0	1	8.4*	-3	7	-37	0
C[n+]1ccn(CC(=O)c2ccc(Br)cc2)c1	0	2	-3	-5	-3	13	·
SMILES	MsrA inh	HTR5A ag ctr	MsrA act	HTR5A inv ctr	OPRM1-OPRD1 ag	OPRM1-OPRD1 inv	MsrA act confirm
CC1CCCC(NC(=O)Nc2cccs2)C1C (stereo not given)	1	1	8.9*	13	1	-3	-3
Cc1ccccc1NC(=O)Cc1nc(COC(=O)/C=C/c2ccc(F)cc2)cs1	0	·	-4	·	·	·	·
COc1cccc(NC(=O)COC(=O)CCn2c(C)csc2=O)c1	-1	2	9.2*	-5	0	3	-1
COc1ccc(S(=O)(=O)N2CCCc3nc(-c4ccc(F)cc4)ccc32)cc1	-1	·	·	·	·	·	·
CS(=O)(=O)Nc1ccc(C(=O)NCCSCc2c(F)cccc2Cl)cc1	-1	4	8.3*	16	0	1	1
CCOC(=O)C(=O)N(C)c1c(CC)nc2c(OCc3cccc(Cl)c3)cccn12	0	·	2	·	·	·	·
O=C(NC1CCCCC1)c1ccc([N+](=O)[O-])o1	·	4	2	-7	4	-25	·
O=C(Nc1ccc(Cl)c(Cl)c1)N(CCCN1CCOCC1)Cc1cccnc1	0	7	-2	-16	-1	6	·
COc1cc(S(=O)(=O)Nc2ccc(C)cc2)ccc1N=Cc1c(C)c(C#N)c(=O)n(C)c1O	3	·	-7	·	·	·	·
c1ccc2[nH]c3cc4ncnc4cc3nc2c1	0	-3	18*	2	0	-1	15*
Cc1nc(SCC(=O)NCc2ccc3c(c2)OCO3)c(C#N)c2c1CCCC2	-1	-6	9.2*	-20	-1	8	-2
OC(COc1ccc2ccccc2c1)Cn1ccnc1 (stereo not given)	-1	4	8.1*	7	-2	14	-2
CC(=O)Nc1ccc(/C=C/C(=O)c2ccc3c(c2)OCCO3)cc1	4	-4	-4	10	0	1	·
CCCCCCCCN1C(=O)[C@@H](CC(=O)N2CCSCC2)C[C@@]2(C(=O)OC)C1=C[C@H](C1CCCC1)O[C@@H]2C	-1	·	·	·	·	·	·
CS(=O)(=O)c1ccc(C(=O)Nc2ccc(S(=O)(=O)N3CCCCC3)cc2)cc1	0	-1	15*	2	0	-1	0
NNC(=O)c1oc2nc(-c3ccco3)cc(-c3ccco3)c2c1N	2	·	8.2*	·	·	·	-2
CSc1oc(-c2ccccc2)nc1S(=O)(=O)c1ccc(C)cc1	3	7	8.0*	-19	1	-4	-1
O=C(COC(=O)c1ccc([N+](=O)[O-])s1)NCCc1ccccc1	·	0	26*	26	0	-2	16*
N#Cc1ccc2sn(-c3ccccc3)c(=O)c2c1	1	·	12*	·	·	·	8.9*
O=C(NN1C(=O)c2cc(Br)ccc2NC1c1cc(Br)cc(Br)c1O)c1ccncc1 (stereo not given)	0	-2	8.9*	7	0	2	-4
CC(C)C[C@H](NC(=O)C1CCCC1)C(=O)N1CCC[C@H]1C(=O)NCc1ccccc1	0	·	·	·	·	·	·
C[C@@H]1ON(C)[C@H]2C[C@H]3c4cc(-c5ccccc5)ccc4CCN3C[C@@H]12	0	·	·	·	·	·	·
N#C/C(=C\c1cccc(O)c1)C(=O)N1CCCCC1	0	1	-3	17	-2	10	·
COC(=O)[C@@H](N[C@H](/C=C/c1ccccc1)[C@@H](O)Cc1ccccc1)C(C)C	0	·	·	·	·	·	·
COc1ccc(/C=N/NC(=O)c2c(-c3ccccc3)noc2C)cc1[N+](=O)[O-]	-1	-3	-4	8	0	-1	·
